Out of some 48,000 compounds screened, about 13,000 (27%) showed an effect of 50% or more. This is one part of the list.
Each molecule was assayed on Wolbachia pipientis (assay: Anti-Wolbachia Cell-Based Screen). Conditions: 5 µM.
Type: functional
Parameters: scale not given: in the data most compounds retested in dose-response had high values

Structure (SMILES) | Percent Effect
CC(C)[C@@H]1CN(CCOc2ccccc2)C[C@H]1NS(=O)(=O)N(C)C | 3.365%
CN(C)c1ccc(NC(=O)CN2CCS(=O)(=O)CC2)cn1 | 10.44%
CC(=O)N1CCCC(c2ccnc(Nc3cnccn3)c2)C1 (centres undefined) | 134%
CCn1cc(CN(C)S(=O)(=O)c2ccc(NC(C)=O)cc2)cn1 | 5.791%
Cc1ccsc1CN(Cc1ccccn1)CC(C)C | -7.102%
COCCN1CCC(CNC(=O)C2(c3cccc(C)c3)CC2)C1 (centres undefined) | 112.6%
Cl.N#Cc1ccc(NC(=O)C2CSCN2)cc1 (centres undefined) | 137.5%
Cc1cccc(S(=O)(=O)N2CSCC2C(=O)NC(C)(C)C)c1 (centres undefined) | -10.25%
CNc1ncccc1C(=O)N1CCCC2(CCN(C)CC2)CC1 | -1.008%
Clc1cccc(CNC2CCN(CCc3ccncc3)CC2)c1 | -6.723%
O=S(=O)(c1ccc(-c2nc3c([nH]2)CCNC3)cc1)N1CCCC1 | -8.56%
O=C(NCCO)c1ccn(-c2ccc3ccccn23)n1 | -13.14%
Cc1noc(CN(C)CC2CCN(CCO)CC2)n1 | 3.042%
CNS(=O)(=O)c1ccc(CNC(=O)NCC2CCOC2)cc1 (centres undefined) | 7.061%
O=C(C1CCCC1)N1CCC(Nc2ccncn2)CC1 | 23.24%
COCc1cc(NCCc2ccc(F)cc2)n2nccc2n1 | -0.9559%
CCc1ccccc1C(=O)N1CCN(S(C)(=O)=O)[C@@H](C)C1 | 7.255%
Cc1cccnc1N1CCN(C(=O)CCc2ccccn2)CC1 | -3.662%
O=C(Cc1ccc(F)cc1)NCCNc1cc(N2CCCC2)ncn1 | 80.33%
CC(C)N1CCCC2(CCN(c3nccc(C(F)(F)F)n3)C2)C1=O (centres undefined) | -9.493%
CCCn1ncc(C2CC(=O)NCc3nc4sc(C)cn4c32)c1C (centres undefined) | 0.1811%
COc1ccc(NCc2ccccc2N2CCN(C(C)=O)CC2)cn1 | 3.995%
CC(NC(=O)C1CCN(C(=O)C2CC2)CC1)c1nncn1C(C)C (centres undefined) | -33.62%
O=C(Cc1cn2ccsc2n1)N1CCOCC(O)(CN2CCCC2)C1 (centres undefined) | 4.067%
CN(C)c1ccc(-c2cccc(-c3ccn(CCCO)n3)c2)nn1 | 106.7%
CCS(=O)(=O)c1ccc(N2CCC(NC(=O)NC(C)CO)CC2)cc1 (centres undefined) | 0.3155%

Structure (SMILES) | Percent Effect
CS(=O)(=O)CCC(=O)NC(c1ccc(F)cc1)C(F)(F)F (centres undefined) | -10.12%
Cc1cnn(CC2CCCN2C(=O)c2cccnc2N(C)C)c1 (centres undefined) | -3.738%
CN(C)CC(=O)N1CCc2ncnc(-c3cncnc3)c2CC1.O=C(O)C(F)(F)F | 2.289%
CN(Cc1csc(-c2cccs2)n1)C(=O)CCn1ccc(=O)[nH]c1=O | -14.37%
O=C(c1ccc(-n2cncn2)cc1)N1CCN(c2cnccn2)CC1 | -5.785%
CN(C)S(=O)(=O)Nc1ccc(-n2nccc2C(F)(F)F)cc1 | -20.66%
N#CC1COCCN1S(=O)(=O)c1ccc2c(c1)CCC2 (centres undefined) | 4.042%
CNC(=O)COC1COC2(CCN(Cc3cccnc3OC)CC2)C1.O=C(O)C(F)(F)F (centres undefined) | 91.78%
Cn1ncc2c1CCCC2NCc1cnc(-c2ccccc2)nc1 (centres undefined) | -0.06204%
O=C(O)c1ccc(C2CCCN(C(=O)c3ccc[nH]3)C2)cc1 (centres undefined) | 96.47%
CCn1c(C)nnc1SCCNc1nc(C)nc2ncccc12 | -6.645%
Cc1cccc(CN2C(=O)CCC23CCN(C(=O)N2CCCC2)CC3)n1.O=C(O)C(F)(F)F | 96.5%
c1ccc(C(CNc2ncccn2)N2CCOCC2)nc1 (centres undefined) | -6.458%
CS(=O)(=O)N1CCCC1CS(=O)(=O)c1ccccc1 (centres undefined) | 121.3%
CN(C)Cc1ccc(C2CCCCN2C(=O)c2cc(C3CC3)n[nH]2)cc1 (centres undefined) | 2.856%
Cc1nn(C)c(C)c1CCC(=O)Nc1cccn(C)c1=O | 0.3485%
O=C(C1CCCN(C2CCOCC2)C1)N1CCc2ncccc2C1 (centres undefined) | 101.2%
Oc1cc(-c2nccs2)nc(C2CCN(Cc3cccs3)CC2)n1 | 87.73%
CCS(=O)(=O)N1CCCC(c2nc3ccccc3n2C(C)C)C1 (centres undefined) | -13.43%
O=C(O)C(F)(F)F.c1cc(CN2C[C@H](OCC3CCOCC3)[C@H]3COC[C@H]32)cs1 | 93.96%
CC(Cc1ccco1)NC(=O)Nc1ccc(N2CCOCC2)nc1 (centres undefined) | -10%
COc1ccc2nc(C[C@@H]3C[C@@H](C(C)C)[C@H](CN)C=C3C)[nH]c2n1 | 16.51%
CC(C)NC(=O)[C@@H]1CC[C@@H]2[C@@H](CCN2Cc2cn(C)c3ccccc23)O1.O=C(O)C(F)(F)F | -4.98%
CC(C)c1nc2n(n1)CC(NCc1nnc(C(C)C)o1)CC2 (centres undefined) | 2.327%
Cc1ccc2c(ccn2CCC(=O)N2CCC(C(N)=O)CC2)c1 | 23.62%
Cc1ncc(-c2nc3cc(S(=O)(=O)N4CCCC4)ccc3n2C)cn1 | -2.365%

Structure (SMILES) | Percent Effect
N#Cc1c(F)cccc1NCCCOCC1CCOCC1 | -8.528%
CCOC(=O)CC1CCCCN1C(=O)c1cnc(C)cn1 (centres undefined) | 6.285%
CCc1nc(CN2CCCN(C(=O)c3ccccc3)CC2)cs1 | 5.45%
Cc1nc(CN2CCCC(NCC(=O)Nc3cccnc3)C2)no1 (centres undefined) | -1.962%
OCCN(Cc1cccnc1)c1ccc(Br)cn1 | -12.52%
O=C(N1CCOCC1)N1CCc2ncnc(NC3CC3)c2CC1 | 0.5236%
Cc1cnc(C)c(N2CCCC(CO)(Cc3ccccc3C)C2)n1 (centres undefined) | -4.771%
Cc1nc(COC[C@@H]2CC[C@H]3[C@H](CCN3C(=O)C3CC3)O2)cs1 | -1.141%
NC(=O)C1CCN(c2nccc(-c3c[nH]nc3C3CCCCC3)n2)CC1 | 81.82%
CCc1nccn1C1CCCN(C(=O)Cc2cn3ccccc3n2)C1 (centres undefined) | 11.58%
CCOc1ccc(N(CCC#N)C(=O)c2ccc(OC)nc2)cc1 | 22.48%
Cc1ccc(CN2CCOCC2c2[nH]ncc2C)cn1 (centres undefined) | 135.2%
O=C(NCCSC1CCCC1)c1ccc(F)cc1F | 11.89%
CC1=C[C@@H](CN2CCN(C)CC2)[C@H](C(C)C)C[C@H]1Cc1nnc(C)o1 | -4.667%
COc1ccccc1OC1CN(C(=O)Cc2c(C)nc(N)nc2C)C1 | -25.47%
O=C(Cn1cc(C(=O)O)ccc1=O)Nc1cc(F)ccc1F | -7.497%
COCCNC(=O)C1(CCCc2cccnc2)CCCN1C (centres undefined) | 112.4%
CCN(C(=O)CN1CCC(c2n[nH]c(C3CC3)n2)CC1)C1CC1 | 20.34%
CCn1c(C2CCN(Cc3cc(C)n(NC(C)=O)c3C)CC2)n[nH]c1=O | 1.026%
CC(C)N(C)Cc1cn2c(n1)CN(Cc1ccsc1)CC2.O=C(O)C(F)(F)F.O=C(O)C(F)(F)F | 6.195%
CCCN(CCC)CCNc1c(-c2ccccc2)c(=O)c1=O | 97.32%
O=C(O)C(F)(F)F.O=C(c1cscn1)N1CCCC2(CCN2Cc2cccc(F)c2)C1 (centres undefined) | 96.65%
Cl.c1nc(CCC2CCCCN2)cc(N2CCCC2)n1 (centres undefined) | 95.63%
O=C(NCCCN1CCCC1=O)c1ccc(-n2ccc3ccccc32)s1 | 114.9%
Cc1cnccc1-c1cnn(CCNC(=O)c2ccccn2)c1C1CC1.Cl | 221.9%
CN1C(=O)[C@H]2CC[C@@H]1CN(Cc1cccc(OCc3ccccn3)c1)C2 | -0.7428%

Structure (SMILES) | Percent Effect
COCCN1CCN(C(=O)N2CCCC2)Cc2ccc(C)nc21.O=C(O)C(F)(F)F | 6.866%
Cc1c2c(C(F)F)cc(SCC(=O)O)nc2nn1C | 97.91%
Cn1nc(Cn2cccn2)c2c1CN(C1CCOCC1)C2.O=C(O)C(F)(F)F | 2.859%
Cc1nc(C)n(CCNC(=O)C(C)n2ccnc2C(C)C)n1 (centres undefined) | -3.784%
O=C1N(c2ccc(Cl)cc2)Cc2nc(=O)[nH]n21 | -10.7%
COc1ccnc(C(=O)N2CCCC(c3noc(C)n3)C2)c1 (centres undefined) | -1.667%
COc1ccc(-c2cnc(CN3CCCC3Cn3cncn3)o2)cc1 (centres undefined) | -4.543%
COc1c(CNCc2ccc(C(=O)N(C)C)cc2)c(C)nn1C.Cl | -9.305%
CCC[C@H]1CN(S(C)(=O)=O)C[C@@H]1NC(=O)CCCn1ccnc1 | 0.7566%
CNC(=O)C1(C)CN(c2nnc(C)c3ccccc23)CCO1 (centres undefined) | 101.8%
O=C(NCc1cc[nH]n1)N1CCC(Oc2ccccc2Cl)CC1 | -25.2%
Cn1cc(Cl)c(CN2CCn3nc(C(=O)N4CCCC4)cc3C2)n1 | -5.174%
COCCNC(=O)Cn1c(-c2cccc(F)c2)nc(C)c(CCO)c1=O | 196.7%
CN1CCC(N2CCOC[C@H](OCC(=O)N(C)C)C2)CC1 | -7.154%
COc1ccc(C2=CCN(C(=O)C3CCS(=O)(=O)C3)CC2)cc1 (centres undefined) | 136.7%
Cc1ccc(C(O)CNC(=O)c2cccnc2O)cc1 (centres undefined) | -65.97%
Cc1nc2ccccc2nc1CN(C)C1CCCN(c2cccnn2)C1 (centres undefined) | 3.642%
O=C(CNC(=O)C1CC1)NCCOc1cccc(Cl)c1Cl | 3.053%
CN(C)c1ncccc1NC(=O)COCC1CC1 | 7.684%
COc1ccc(C(=O)NCC(c2cccn2C)N2CCCC2)c(OC)c1 (centres undefined) | 6.724%
COc1ncccc1CN1CCc2[nH]nc(C(=O)N3CCCC3C)c2C1.O=C(O)C(F)(F)F.O=C(O)C(F)(F)F (centres undefined) | 4.676%
COc1cccc(OCc2cc(C(=O)N3CC(O)C3)n[nH]2)c1 | -9.479%
CCC(CO)N(Cc1ccco1)C(=O)c1ccccc1SC (centres undefined) | -1.914%
COc1ccccc1NC(=O)NCC(O)(c1ccccc1)C1CC1 (centres undefined) | 10.27%
CCCn1nccc1-c1nccnc1CC1CCN(C(C)=O)C1 (centres undefined) | 94.67%
CCc1noc(CS(=O)(=O)C/C=C/c2ccccc2)n1 | -3.698%

From ChEMBL document CHEMBL3988442, “University of Dundee, Small-Polar-MMV Screening Library” (2021)
